# Source: the supplement of paper PMC8728848
# The entries come from a sample that favours the strongest signals as a whole.
# B1: MAA (Maackia amurensis), P0DKL3 (protein)
# chain: MATSNSKPTQVLLATFLTFFFLLLNNVNSSDELSFTINNFVPNEADLLFQGEASVSSTGVLQLTRVENGQPQKYSVGRALYAAPVRIWDNTTGSVASFSTSFTFVVKAPNPDITSDGLAFYLAPPDSQIPSGSVSKYLGLFNNSNSDSSNQIVAVELDTYFAHSYDPWDPNYRHIGIDVNGIESIKTVQWDWINGGVAFATITYLAPNKTLIASLVYPSNQTTFSVAASVDLKEILPEWVRVGFSAATGYPTEVETHDVLSWSFTSTLEANCDAATENNVHIARYTA
# Assays:
# Assay in all cases: glycan array binding signal (z-score within array); higher = stronger binding
# Conditions in all cases: glycan notation: IUPAC condensed, linker removed
# [1] = biological target: GlcNAc(a1-4)Gal(b1-3)GlcNAc
# Procedure, shortened: (§1)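 Glycan array data came from 3228 arrays in the Consortium for Functional Glycomics database, and only arrays with an available protein sequence were kept. Glycan names were put into IUPAC-condensed notation, and columns mapping to the same glycan were averaged. The binding signal is a within-array Z-score, averaged across arrays of one protein sequence run at different concentrations or buffers and across linkers. A negative Z-score can be read as non-binding.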
# [2] = biological target: GlcNAc(b1-3)Gal(b1-4)GlcNAc(b1-3)Gal(b1-4)GlcNAc(b1-3)Gal(b1-4)GlcNAc(b1-2)[GlcNAc(b1-3)Gal(b1-4)GlcNAc(b1-3)Gal(b1-4)GlcNAc(b1-3)Gal(b1-4)GlcNAc(b1-6)]Man(a1-6)[GlcNAc(b1-3)Gal(b1-4)GlcNAc(b1-3)Gal(b1-4)GlcNAc(b1-3)Gal(b1-4)GlcNAc(b1-2)Man(a1-3)]Man(b1-4)GlcNAc(b1-4)[Fuc(a1-6)]GlcNAc
# Procedure, shortened: as §1
# [3] = biological target: Man(a1-2)Man(a1-2)Man(a1-6)[Man(a1-3)]Man
# Procedure, shortened: as §1
# [4] = biological target: Man(a1-2)Man(a1-3)[Man(a1-6)]Man(a1-6)[Man(a1-2)Man(a1-3)]Man(b1-4)GlcNAc(b1-4)GlcNAc
# Procedure, shortened: as §1
# [5] = biological target: Neu5Ac(a2-3)Gal(b1-3)GalNAc(b1-4)[Neu5Ac(a2-8)Neu5Ac(a2-3)]Gal(b1-4)Glc
# Procedure, shortened: as §1
# [6] = biological target: Neu5Ac(a2-3)Gal(b1-3)GlcNAc(b1-3)Gal(b1-3)GlcNAc
# Procedure, shortened: as §1
# [7] = biological target: Neu5Ac(a2-3)Gal(b1-3)[GlcNAc(b1-6)]GalNAc
# Procedure, shortened: as §1
# [8] = biological target: Neu5Ac(a2-3)Gal(b1-4)GlcNAc(b1-2)Man(a1-3)[Neu5Ac(a2-3)Gal(b1-4)GlcNAc(b1-2)Man(a1-6)]Man(b1-4)GlcNAc(b1-4)GlcNAc
# Procedure, shortened: as §1
# [9] = biological target: Neu5Ac(a2-3)Gal(b1-4)GlcNAc(b1-3)Gal(b1-4)GlcNAc(b1-3)Gal(b1-4)GlcNAc
# Procedure, shortened: as §1
# [10] = biological target: Neu5Ac(a2-3)Gal(b1-4)GlcNAc(b1-3)Gal(b1-4)GlcNAc(b1-3)[Neu5Ac(a2-3)Gal(b1-4)GlcNAc(b1-3)Gal(b1-4)GlcNAc(b1-6)]GalNAc
# Procedure, shortened: as §1
# [11] = biological target: Neu5Ac(a2-3)Gal(b1-4)[Fuc(a1-3)]GlcNAc6S
# Procedure, shortened: as §1
# [12] = biological target: Neu5Ac(a2-6)Gal(b1-4)GlcNAc(b1-3)Gal(b1-4)GlcNAc(b1-3)[Neu5Ac(a2-6)Gal(b1-4)GlcNAc(b1-3)Gal(b1-4)GlcNAc(b1-6)]GalNAc
# Procedure, shortened: as §1
# Neu5Ac(a2-6)GalNAc = biological target: Neu5Ac(a2-6)GalNAc
# Procedure, shortened: as §1
# [13] = biological target: Neu5Ac(a2-8)Neu5Ac(a2-3)Gal(b1-4)GlcNAc
# Procedure, shortened: as §1
# [14] = biological target: Neu5Ac(a2-8)Neu5Ac(a2-8)Neu5Ac(a2-3)[GalNAc(b1-4)]Gal(b1-4)Glc
# Procedure, shortened: as §1
# [15] = biological target: Neu5Gc(a2-3)Gal(b1-4)GlcNAc(b1-3)Gal(b1-4)GlcNAc(b1-2)Man(a1-3)[Neu5Gc(a2-3)Gal(b1-4)GlcNAc(b1-3)Gal(b1-4)GlcNAc(b1-2)Man(a1-6)]Man(b1-4)GlcNAc(b1-4)GlcNAc
# Procedure, shortened: as §1
# [16] = biological target: Neu5Gc(a2-8)Neu5Gc(a2-3)Gal(b1-4)GlcNAc
# Procedure, shortened: as §1
# [17] = biological target: Neu5Gc(a2-8)Neu5Gc(a2-3)Gal(b1-4)GlcNAc(b1-3)Gal(b1-4)GlcNAc
# Procedure, shortened: as §1
binder,measurement,setting,value
B1,glycan array binding signal (z-score),[1],-0.226
same,glycan array binding signal (z-score),[2],0.282
same,glycan array binding signal (z-score),[3],-0.236
same,glycan array binding signal (z-score),[4],-0.2
same,glycan array binding signal (z-score),[5],-0.163
same,glycan array binding signal (z-score),[6],-0.173
same,glycan array binding signal (z-score),[7],-0.229
same,glycan array binding signal (z-score),[8],1.17
same,glycan array binding signal (z-score),[9],1.27
same,glycan array binding signal (z-score),[10],1.22
same,glycan array binding signal (z-score),[11],-0.236
same,glycan array binding signal (z-score),[12],0.454
same,glycan array binding signal (z-score),Neu5Ac(a2-6)GalNAc,-0.257
same,glycan array binding signal (z-score),[13],0.479
same,glycan array binding signal (z-score),[14],-0.155
same,glycan array binding signal (z-score),[15],2.07
same,glycan array binding signal (z-score),[16],0.744
same,glycan array binding signal (z-score),[17],1.13
